# In PubChem BioAssay (Tox21):
# Results filed as inconclusive are left out. Entries that show only a call come without a potency. Activity calls are given as the source filed them. Calls come from the whole dose curve; as a rule, active = well fitted activation curve with a large enough effect in the repeat runs; inconclusive = weak or mixed curves; inactive = flat fitted curve, though single readings scatter.
# Assay: Caspase-3/7 induction in HepG2 cells by small molecules, qHTS assay (AID 1346978); note: nearly all actives have a fitted effect of over 15% in size
# Conditions: HepG2 caspase-3/7 activation, Caspase-Glo luminescence, 17 h; series mostly up to 92.4 µM
# Source text: National Center for Advancing Translational Sciences [NCATS] NIH Chemical Genomics Center [NCGC] U.S. Environmental Protection Agency [EPA] National Institutes of Environmental Health Sciences [NIEHS] National Toxicology Program [NTP] Assay overview: Apoptosis is a process of programmed cell death and plays a central role in the development of multicellular organisms. It is a highly regulated process and induces cell death by activating caspases, which are the members of cysteine aspartic acid-specific protease (caspase) family. Caspases involved in apoptosis are classified by their mechanism of action as initiator caspases (caspase-2, -8, -9 and -10) and executioner caspases (caspase-3, -6, and -7). Inhibition of apoptosis results in number of cancers, autoimmune diseases, inflammatory diseases and viral infection. To identify small molecule compounds that induce apoptosis, a homogeneous, luminescent Caspase-Glo 3/7 assay was used. Wild type HepG2 cells were used to screen Tox21 libraries for identifying caspase-3/7 activity inducers.
# Assay Protocol Summary: HepG2 cells were dispensed at 2,000 per well in 5uL of culture medium into white solid bottom 1536-well plates (Corning Life Sciences, Corning, NY) using a Multidrop Combi (Thermo Scientific, Waltham, MA) dispenser. The assay plates were incubated at 37 C and 5% CO2 for 5hr, and then 23nL of compounds dissolved in DMSO and positive control were transferred using a Pintool station (Wako, San Diego, CA). The assay plates were incubated at 37C and 5% CO2 for 17hr. For caspase-3/7 activity read, 4uL of Caspase-Glo 3/7 reagent (Promega Corporation, Madison, WI) was added to each well of the assay plates using Flying Reagent Dispenser (FRD, Aurora Discovery, San Diego, CA) and incubated the assay plates at room temperature for 30min. The luminescence signal was quantified using a ViewLux plate reader (Perkin Elmer, Shelton, CT).
row,SMILES,Potency
1,COc1ccc(N)c(C)c1,inactive
2,CCCCCCO,inactive
3,C=CCCCCCCCCC(=O)O,inactive
4,CC(C)(Oc1ccc(CCNC(=O)c2ccc(Cl)cc2)cc1)C(=O)O,inactive
5,O=S(=O)(O)c1ccccc1,inactive
6,NC(=S)NNC(N)=S,inactive
7,CN1C(=O)CC[C@H]1c1cccnc1,inactive
8,CC(=O)Oc1ccc(C)cc1,inactive
9,Brc1ccc(Br)c(Br)c1,inactive
10,COc1ccc(CCC(C)=O)cc1,inactive
11,N#Cc1ccccc1,inactive
12,Cc1ccc(S(=O)(=O)N=C=O)cc1,inactive
13,COc1ccc([N+](=O)[O-])cc1N,inactive
14,CCO[Si](CCC#N)(OCC)OCC,inactive
15,Cc1ccc([N+](=O)[O-])cc1S(=O)(=O)O,inactive
16,O=C(O)Cn1c(=O)n(Cc2ccc(Br)cc2F)c(=O)c2ccc(Cl)cc21,inactive
17,Nc1ccc(Cl)c(N)c1,inactive
18,COc1ccccc1OCC(O)CO (stereo not given),inactive
19,O=C(O)/C=C/C(=O)O,inactive
20,CCNc1ccccc1,inactive

row,SMILES,Potency
1,CNC(=S)N(C)C,inactive
2,CC(C)OC(=O)COc1ccc(Cl)cc1Cl,inactive
3,Nc1nc(N)nc(-c2ccccc2)n1,inactive
4,OC1C(O)C(O)C(O)C(O)C1O (stereo not given),inactive
5,O=C(O)CCCCCCCCC(=O)O,inactive
6,CCOC(=O)n1ccn(C)c1=S,inactive
7,O=[N+]([O-])c1ccc2nc[nH]c2c1,inactive
8,C=CC(=O)OCCC(=O)O,inactive
9,CN(C)CCOC(=O)COc1ccc(Cl)cc1,inactive
10,CCCCOC(=O)c1ccc(N)cc1,inactive
11,O=S(=O)(O)c1ccc(N=Nc2c(O)ccc3cc(S(=O)(=O)O)ccc23)cc1,inactive
12,CC(=O)OCCOC(C)=O,inactive
13,c1ccc2c(c1)Cc1ccccc1-2,inactive
14,OCc1cccc(Oc2ccccc2)c1,inactive
15,c1ccc(Oc2ccccc2)cc1,inactive
16,NCCCCCCN,inactive
17,CCCCCCCCCCCC(=O)OC,inactive
18,CC(=O)c1ccc(O)cc1,inactive
19,CCCOC(=O)c1ccccc1,inactive
20,CCc1ccccc1CC,inactive
